D2 ag-1: agonists of human D2 dopamine receptor. P14416. HEK293 T-REx D2 cells, calcium flux agonist mode. activation, % at 2 µM. actives 0.53% (n = 340,000). AID 485358;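 active means activation over 3 SD above normal in the single-dose calcium agonist read, cut at about 30% in these data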; further: 0% is about no effect
Target sequence (P14416 whole entry, looked up): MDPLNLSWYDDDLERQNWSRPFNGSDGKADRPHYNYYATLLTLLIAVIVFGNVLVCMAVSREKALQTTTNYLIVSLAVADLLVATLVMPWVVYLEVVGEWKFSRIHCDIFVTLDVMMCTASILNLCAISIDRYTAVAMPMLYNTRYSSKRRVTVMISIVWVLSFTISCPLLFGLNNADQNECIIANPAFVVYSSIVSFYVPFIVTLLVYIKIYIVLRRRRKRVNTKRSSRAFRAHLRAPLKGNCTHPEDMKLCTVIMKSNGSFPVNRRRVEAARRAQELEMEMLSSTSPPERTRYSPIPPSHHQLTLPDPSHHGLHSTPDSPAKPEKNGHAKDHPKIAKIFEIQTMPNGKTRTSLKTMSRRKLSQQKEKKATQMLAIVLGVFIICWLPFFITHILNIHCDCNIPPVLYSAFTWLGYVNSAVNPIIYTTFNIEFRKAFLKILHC
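In this primary screen, compounds producing a positive calcium signal within 180 s of addition to tetracycline-induced, force-coupled HEK293 Trex D2 cells are flagged; cells are dye-loaded with a no-wash calcium kit beforehand.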
D2 antagonist: antagonizes the human D2 dopamine receptor; actives 2% (n = 340,000); inhibition, % at 10 µM; HEK293 TREx D2 cells, calcium flux, dopamine EC80; P14416; AID 485344; in the data active means inhibition above about 30%; inactive means below that, where a call was filed; further: 0% is about no effect
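Antagonism is scored as inhibition of an EC80 dopamine-evoked calcium signal in a force-coupled, tetracycline-inducible HEK293 T-REx D2 line, with compound present 180 s before agonist.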
D2 ag-2: human D2 receptor agonism in beta-arrestin assay. P14416. DiscoveRx PathHunter D2 beta-arrestin, luminescence, 90 min; 100% = 57 uM dopamine signal. activation, % (concentration not given with the values). actives 0.084% (n = 360,000). AID 624465; in the data active means activation above about 40%; inconclusive means between about 15% and that limit
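Agonist mode: compounds alone added to overnight-plated D2 PathHunter cells for 90 min at 37 C, with 57 uM final dopamine (EC100) defining full response. Beta-arrestin recruitment detected by chemiluminescent reagent, read after 1 h at ambient temperature.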
D2 PAM-1: human D2 receptor positive allosteric modulation | P14416 | DiscoveRx D2 beta-arrestin cells, luminescence, 90 min; 100% = 57 uM dopamine signal | potentiation, % (test concentration not listed) | actives 0.23% (n = 360,000) | AID 624464; in the data active means potentiation above about 50%; inconclusive means mostly about 30% to 49%
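D2 cells co-treated with compound plus 50 nM dopamine (EC20) for 90 min at 37 deg C to detect potentiation. Beta-arrestin recruitment was read as enzyme-fragment luminescence after 1 h at ambient temperature. Full response was set by 57 uM dopamine.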
D2 PAM-2: positively modulates the human D2 dopamine receptor allosterically; P14416; HEK293 T-REx D2, calcium flux, EC20 dopamine potentiation; potentiation, % at 10 µM; actives 0.34% (n = 340,000);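 active means potentiation over 3 SD above the plate norm, cut at about 30% in these data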; further: 0% is about no effect
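Calcium flux readout, no-wash dye, 1 read/s. Inducible HEK293 Trex D2 line, overnight 30 C. Compound alone 180 s (agonist flags), then EC20 dopamine, another 180 s to score potentiation.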
D3 ag: D3 receptor agonism confirmed, beta-arrestin readout; shares compounds with D2 ag-1; DiscoveRx D3 beta-arrestin cells, luminescence, 90 min; Potency, µM (top dose mostly 76.9 µM), for the others: at the top dose activation, hits mostly activators; actives 4% (n = 2,300); AID 720506;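 further: potency means the concentration at half of the fitted maximal effect; 100% = dopamine control response; nearly all actives have a fitted effect of over 70% in size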
D2 ag-3: D2 receptor agonism, beta-arrestin counterscreen; shares compounds with D2 ag-1; DiscoveRx PathHunter D2 beta-arrestin, luminescence, 90 min; response scale: percent relative to full dopamine signal; Potency, µM (series often up to 76.9 µM), inactives show top-dose activation, hits mostly activators; actives 5.9% (n = 2,300); further: potency means the concentration at half of the fitted maximal effect; % of control where 0% means no effect; nearly all actives have a fitted effect of over 70% in size
An asterisk follows results filed as active. A selection: hits, their analogues and other compounds. The true share with any hit is near 2.4%. Unless noted, the call rests on the fitted dose curve; in most records, active means well fitted activation curve with a large enough effect; inconclusive means small, poorly fitted or top-dose-only effect; inactive means flat fitted curve, though single readings scatter.

For C=CCn1c(-c2ccc(OC)cc2)csc1=Nc1c(C)n(C)n(-c2ccccc2)c1=O the results were D2 ag-1 67*, D2 antagonist 54*, D2 ag-2 inconclusive, D2 PAM-1 -25, D2 PAM-2 -15, D3 ag -8% and D2 ag-3 inconclusive.
CCOC(=O)c1ccc(-n2cccc2/C=C2\NC(=O)NC2=O)cc1 was read as D2 ag-1 -1, D2 antagonist 7, D2 PAM-2 -14, D3 ag 2% and D2 ag-3 2%.
For CN(C)c1ccc(N=Cc2nc(-c3ccccc3)oc2O)cc1 the results were D2 ag-2 -1 and D2 PAM-1 16.
Screening Cc1ccc(N2CC(C(=O)OCC(=O)Nc3cc(C)on3)CC2=O)c(C)c1 (stereo unspecified) returned D2 ag-1 0, D2 antagonist -5, D2 ag-2 -3, D2 PAM-1 -13 and D2 PAM-2 -5.
`O=C(N1CCN(Cc2ccccc2)CC1)C12CC3CC(CC(C3)C1)C2` gave D2 ag-1 -1, D2 antagonist -20, D2 ag-2 -3, D2 PAM-1 -24 and D2 PAM-2 10.
For Cc1ccccc1CSc1nc2c([nH]c3ccccc32)c(=O)n1-c1ccccc1 the results were D2 ag-1 -3 and D2 PAM-2 -8.
O=C(C1CCCN(S(=O)(=O)c2cccc3cccnc23)C1)N1CCN(c2ccccc2F)CC1 (stereo unspecified) was read as D2 ag-1 27, D2 antagonist 37*, D2 ag-2 0, D2 PAM-1 2, D2 PAM-2 -11, D3 ag -6% and D2 ag-3 inconclusive.
Screening CCCn1c(Nc2ccccc2)nc2ccccc21 returned D2 ag-1 0, D2 antagonist -17, D2 ag-2 -6, D2 PAM-1 -31 and D2 PAM-2 -5.
`Cc1c(Cc2ccccc2)c(=O)oc2c(O)c(O)ccc12` gave D2 ag-1 54*, D2 antagonist 34*, D2 ag-2 10, D2 PAM-1 18, D2 PAM-2 -13, D3 ag inconclusive and D2 ag-3 23%.
Screening O=S(=O)(NC1CCN(S(=O)(=O)c2c(F)cccc2F)C1)c1ccc2c(c1)OCCO2 (stereo unspecified) returned D2 ag-1 0, D2 antagonist -9, D2 PAM-2 -2, D3 ag 13% and D2 ag-3 10%.
For CCOC(=O)N1CCN(Cc2nc(N)nc(Nc3ccc(Cl)cc3)n2)CC1 the results were D2 ag-1 8, D2 antagonist 9, D2 ag-2 4, D2 PAM-1 4 and D2 PAM-2 1.
Nc1nc(N)nc(-c2ccc(Cl)c(Cl)c2)n1 was read as D2 ag-1 2, D2 antagonist -9, D2 ag-2 -1, D2 PAM-1 -3, D2 PAM-2 -6, D3 ag -1% and D2 ag-3 -4%.
C=CCn1c(SCC(=O)c2cccs2)nc2sc(C)c(C)c2c1=O was read as D2 ag-2 -1 and D2 PAM-1 19.
For CN1CCN(S(=O)(=O)c2cc([N+](=O)[O-])ccc2Cl)CC1 the results were D2 ag-1 0, D2 antagonist 3, D2 ag-2 4, D2 PAM-1 28 and D2 PAM-2 1.
`Cc1ccc(NC(=O)c2ccc(OCc3c(C)noc3C)cc2)cc1` gave D2 ag-1 0, D2 antagonist -1 and D2 PAM-2 -5.
For CN(C)c1ccc(NC(=O)C(=O)NCCOc2ccccc2)cc1 the results were D2 ag-1 34*, D2 antagonist 16, D2 ag-2 5, D2 PAM-1 20, D2 PAM-2 -11, D3 ag inconclusive and D2 ag-3 22%.
For Cc1ccc([N+](=O)[O-])cc1S(=O)(=O)N1CCn2cccc2C1c1ccccc1F (stereo unspecified) the results were D2 ag-1 1 and D2 PAM-2 -7.
For COc1ccc(NC(=O)CSc2nc3c(c(=O)[nH]2)CCC3)cc1 the results were D2 ag-1 1 and D2 PAM-2 -2.
Screening O=C1N(CCCl)c2ccc(Br)cc2C12OCCO2 returned D2 ag-1 0, D2 antagonist -7, D2 ag-2 -4, D2 PAM-1 -3 and D2 PAM-2 2.
`CCC(c1nnnn1Cc1ccc2c(c1)OCO2)N1CCN(c2ccccc2)CC1` (stereo unspecified) gave D2 ag-1 80*, D2 antagonist 79*, D2 ag-2 inconclusive, D2 PAM-1 0, D2 PAM-2 -33, D3 ag 3% and D2 ag-3 inconclusive.
`O=C(Nc1ccccc1F)c1ccc(CN2CCN(c3ccccc3)CC2)cc1` gave D2 ag-1 85*, D2 antagonist 81*, D2 ag-2 inconclusive, D2 PAM-1 10, D2 PAM-2 -18, D3 ag 16% and D2 ag-3 18µM*.
For Cc1cccc(C(=O)NC(=S)NNC(=O)Cc2ccccc2)c1 the results were D2 ag-1 37*, D2 antagonist 7, D2 ag-2 -7, D2 PAM-1 18, D2 PAM-2 -3, D3 ag -9% and D2 ag-3 -9%.
Screening CN(CC(=O)NCc1ccccc1)CC(=O)Nc1ccc(Cl)c(C(F)(F)F)c1 returned D2 ag-1 2, D2 antagonist 22, D2 ag-2 7, D2 PAM-1 -1, D2 PAM-2 3, D3 ag 4% and D2 ag-3 3%.
`CC(C)Sc1nnc(SCC(=O)NCCCN2CCCC2=O)s1` gave D2 ag-1 -1, D2 antagonist -17, D2 ag-2 0, D2 PAM-1 0 and D2 PAM-2 22.
`O=C(NCC1CCCO1)c1ccc(Br)c(S(=O)(=O)N2CCOCC2)c1` (stereo unspecified) gave D2 ag-1 0, D2 antagonist 8, D2 ag-2 -2, D2 PAM-1 -11 and D2 PAM-2 0.
Screening Cc1ccc(Cn2c(C)c(CNCc3ccc(OC(C)C)cc3)c(C(=O)O)c2C)cc1 returned D2 ag-1 -1 and D2 PAM-2 4.
For COc1ccc(CNC(=O)c2ccc(N3CCCC3)c(NC(=O)NCc3ccc(F)cc3)c2)cc1 the results were D2 ag-1 1 and D2 PAM-2 -1.
`O=C(Cc1ccc(Cl)cc1)SCc1ccccc1` gave D2 ag-1 15, D2 antagonist -17, D2 ag-2 -1, D2 PAM-1 -8, D2 PAM-2 3, D3 ag -20% and D2 ag-3 -5%.
